Hits are enriched below; roughly 1.6% of the tested compounds scored in any of these assays.
SUMO HTRF inh: SUMOylation inhibition; P63279; HTRF SUMOylation assay, SAE1/SAE2 + UBC9, in vitro; inhibition, % at 35 µM; actives 0.36% (n = 290,000); AID 2006; in the data active = inhibition above about 50%, passing the limit was not always enough
Target sequence (P63279 whole entry, looked up): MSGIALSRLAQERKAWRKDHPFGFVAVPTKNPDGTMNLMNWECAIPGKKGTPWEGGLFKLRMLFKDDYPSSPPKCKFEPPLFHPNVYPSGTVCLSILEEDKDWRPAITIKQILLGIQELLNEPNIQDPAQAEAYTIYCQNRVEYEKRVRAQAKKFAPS
SIRT5 inh: sirtuin-5 (human) deacylase inhibition; Q9NXA8; Purified SirT5, succinyl-peptide AMC, trypsin-coupled fluorescence; inhibition, % at 15 µM; actives 1.1% (n = 330,000); AID 652115; in the data active = inhibition above about 15%
Target sequence (Q9NXA8 whole entry, looked up): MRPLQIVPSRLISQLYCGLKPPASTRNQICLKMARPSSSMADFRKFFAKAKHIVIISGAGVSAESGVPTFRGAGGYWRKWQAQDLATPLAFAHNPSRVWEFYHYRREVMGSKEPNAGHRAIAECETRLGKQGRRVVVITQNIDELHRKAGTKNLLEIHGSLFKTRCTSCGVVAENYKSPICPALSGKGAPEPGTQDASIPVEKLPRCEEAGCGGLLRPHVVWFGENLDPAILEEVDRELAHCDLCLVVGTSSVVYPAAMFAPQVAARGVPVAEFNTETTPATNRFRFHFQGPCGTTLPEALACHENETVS
CASP6 VEID inh: inhibitors of human caspase-6; purified caspase-6, Z-VEID-R110 cleavage fluorescence; actives 0.53% (n = 350,000); inhibition, % at 12.5 µM; P55212;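 active = mean inhibition across replicates at least about 35%, with every replicate also reaching that limit, limit read from the data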
NSD2 HMT inh: inhibitors of human histone methyltransferase NSD2 | O96028 | NSD2 peptide methylation, AlphaScreen, 120 min | inhibition, % at 12.5 µM | actives 0.54% (n = 310,000) | AID 743445; in the data active = inhibition above about 50%
Each line names hits and unclear results; the compound was inactive in the other large screens.

O=C(N/N=C/c1ccc([N+](=O)[O-])o1)C1CC1	CASP6 VEID inh 42
C/C(=N\NC(=O)c1cc2ccccc2cc1O)c1cc2ccccc2o1	SUMO HTRF inh 56
O=C(O)CCCC(=O)Nc1ccccc1C(=O)N1CCOCC1	SIRT5 inh 28
C[C@@H]1CN([C@H](C)CO)C(=O)c2cc(NS(C)(=O)=O)ccc2O[C@H]1CN(C)S(=O)(=O)c1cn(C)cn1	none (no result: SUMO HTRF inh, NSD2 HMT inh)
C[C@@H]1CN([C@@H](C)CO)C(=O)Cc2cc(N(C)C)ccc2O[C@H]1CN(C)C(=O)Nc1ccccc1	none (no result: SUMO HTRF inh, NSD2 HMT inh)
CCC(=O)N1CC2(C1)[C@H](c1ccccc1)[C@@H](CO)N2Cc1ccccc1OC	none (no result: SUMO HTRF inh, NSD2 HMT inh)
O=C(Nc1ccccc1)c1cccc(Cn2cc(C(F)(F)F)ccc2=O)c1	SIRT5 inh 24
C[C@@H]1CN([C@@H](C)CO)C(=O)c2c(c3ccccc3n2C)-c2ccccc2CO[C@H]1CN(C)Cc1cccc(C(=O)Nc2ccccc2N)c1	SIRT5 inh 17 (no result: SUMO HTRF inh, NSD2 HMT inh)
Cc1cc(C(=O)N/N=C/c2cc(Br)cc(Br)c2OC(=O)c2ccccc2)n[nH]1	none (no result: SIRT5 inh, CASP6 VEID inh, NSD2 HMT inh)
C[C@H]1CN([C@@H](C)CO)C(=O)Cc2cc(N(C)C)ccc2O[C@H]1CN(C)C(=O)Nc1cccc2ccccc12	none (no result: SUMO HTRF inh, NSD2 HMT inh)
O=C(NCC1CC1)[C@H]1[C@H](CO)[C@H]2Cn3c(ccc(-c4cccnc4)c3=O)[C@@H]1N2Cc1nccs1	none (no result: SUMO HTRF inh, NSD2 HMT inh)
N=C1/C(=C/c2ccc(-c3cccc(C(=O)O)c3)o2)C(=O)N=C2SC=C(c3ccccc3)N12	SUMO HTRF inh 78 (no result: NSD2 HMT inh)
CCS(=O)(=O)Nc1ccc2c(c1)C(=O)N(C)[C@@H]1CC[C@H](CC(=O)NCCOC)O[C@@H]1CO2	none (no result: SUMO HTRF inh, NSD2 HMT inh)
CCC(CC)COC(=O)C1=C(C)NC(=O)NC1c1cc(OC)ccc1OC (stereo unspecified)	CASP6 VEID inh 68
O=C(Nc1ccc(F)cc1)N[C@H]1CC[C@@H](CCNS(=O)(=O)c2cccc(Cl)c2)O[C@H]1CO	none (no result: SUMO HTRF inh, NSD2 HMT inh)
CO[C@H]1CN(C)C(=O)c2ccc(NC(=O)Nc3cc(Cl)cc(Cl)c3)cc2OC[C@@H](C)NC[C@@H]1C	SIRT5 inh 1.4 (no result: SUMO HTRF inh, NSD2 HMT inh)
COc1cc(/C=C2\CCc3c2nc2ccccc2c3C(=O)O)cc(OC)c1OC	SUMO HTRF inh 54, CASP6 VEID inh 49 (no result: NSD2 HMT inh)
O=C(Nc1ccc(Cl)c([N+](=O)[O-])c1)c1ccco1	none
O=C(O)c1ccccc1-c1ccc(/C=c2\sc3nc4cc(Br)cnc4n3c2=O)o1	none (no result: SIRT5 inh, CASP6 VEID inh, NSD2 HMT inh)
CCOC(=O)c1cnc2ccc(OCC)cc2c1NCCCN1CCOCC1	SIRT5 inh 27
OC[C@H]1[C@@H](c2ccc(-c3ccccc3)cc2)[C@@H]2CN(CCC(F)(F)F)CCCCN12	none (no result: SUMO HTRF inh, NSD2 HMT inh)
CCCC(=O)NC(c1cccs1)c1cc([N+](=O)[O-])c2cccnc2c1O (stereo unspecified)	none
COCC(=O)N1C[C@H](C)[C@@H](OC)CN(C)C(=O)c2ccc(NC(=O)c3cc(C)on3)cc2OC[C@@H]1C	none (no result: SUMO HTRF inh, NSD2 HMT inh)
O=C1C2C(C(=O)N1/N=C/c1cc([N+](=O)[O-])c(O)cc1O)C1C=CC2C12CC2 (stereo unspecified)	CASP6 VEID inh 76
COc1cccc(S(=O)(=O)N[C@@H]2CC[C@H](CC(=O)NCc3ccncc3)O[C@@H]2CO)c1	none (no result: SUMO HTRF inh, NSD2 HMT inh)
CC1(C(=O)Nc2cccc(C(F)(F)F)c2)Cc2c(-c3cccc(C(F)(F)F)c3)ccnc2O1 (stereo unspecified)	SIRT5 inh 21 (no result: SUMO HTRF inh)
COC1=CC(=Cc2c(N)n3nc(CC(=O)N4CCOCC4)sc3nc2=O)C=C(OC)C1=O	none
CC(C)NC(=O)Nc1ccc2c(c1)C(=O)N([C@@H](C)CO)C[C@H](C)[C@H](CN(C)C(=O)Nc1cccc3ccccc13)O2	none (no result: SUMO HTRF inh, NSD2 HMT inh)
COc1ccc(CN2C(=O)Cc3c2nc(N)c2c(N)nc(N4CCCCC4)c(C#N)c32)cc1	none (no result: SIRT5 inh, CASP6 VEID inh)
CC(C)N(C(=O)[C@H]1C[C@H](CC(=O)NC(C)(C)C)C(=O)N2CCc3c([nH]c4cc(-c5ccco5)ccc34)[C@]12C)C(C)C	SIRT5 inh 27 (no result: SUMO HTRF inh, NSD2 HMT inh)
COCC(=O)N1[C@@H]2CN(C(=O)Nc3ccccc3F)c3ccccc3[C@@H]2[C@@H]1CO	CASP6 VEID inh 36 (no result: SUMO HTRF inh, NSD2 HMT inh)
Nc1ccc(N2CCCCC2)c2nonc12	NSD2 HMT inh 83
COc1cccc(NC(=O)Cn2c(=O)n(C)c(=O)c3sc4c(c32)COC(C)(C)C4)c1	CASP6 VEID inh 44
CC1CCc2[nH]c3ccc(C(=O)O)cc3c2C1 (stereo unspecified)	CASP6 VEID inh 48
CSc1nc(C)c2cc(C)oc2n1	none (no result: SIRT5 inh, CASP6 VEID inh)
